Compounds without any hit were thinned out: in the full panel of roughly 83,000, 20% have a hit.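 Method: cells in 96-well plates; compound added at one concentration; 48 h incubation; percent growth measured; values under 10 scored active.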 Values without a mark were called inactive. Activity calls are given as the source filed them.

This assay deals with HL-60(TB) leukemia. Put plainly: NCI-60 one-dose screen, 48 h (100 = growth as untreated, 0 = no growth, -100 = all killed). The note with it: 10 µM unless noted.
`CCn1c(-c2nonc2Nc2ccc(OC)cc2)nc2ccccc21`: the growth is 128%.
The same measure for `O=C1c2ccccc2C(=O)c2c(NCCN=Cc3c(O)ccc4ccccc34)cccc21`: 66.3%; for `O=c1ccc(-c2nc(N3CCOCC3)c3ccccc3n2)c[nH]1`: 95.8%.
As for `Fc1ccc(NC(=S)c2ccccc2)cc1`, the growth is 102%.
In the case of `CSc1nc(-c2ccco2)c2c(N)[nH]nc2n1`, the growth was 82.9%.
The value for `C#CCOc1ccc2ncnc(N3CCC(NC(=O)CCl)CC3)c2c1` was 68.8% [8.25 µM].
Consider `CC1(C)CC[C@]2(CO)CC[C@]3(C)[C@H](CC[C@@H]4[C@@]5(C)CC[C@H](O)C(C)(C)[C@@H]5CC[C@]43C)[C@H]2[C@H]1O`, for which the growth was 117%.
With `CCOC(=S)Sc1ccc([N+](=O)[O-])cc1[N+](=O)[O-]`, the growth was -25.6% (active).
Take `Cc1cc(SCc2ccccc2)nc(N)n1`: the growth was 119%.
The value for `Cc1ccc(-c2nn(CC(=O)N3CCOCC3)c(N)c2C#N)cc1` was 103%.
Take `C[C@@H]1C(=O)N(C[C@H](Cc2ccccc2)N(Cc2ccccc2)Cc2ccccc2)[C@]1(Cc1ccccc1)C(=O)OC(C)(C)C`: the growth is 62.9%.
With `CC/C(=C\c1ccc(N(C)C)cc1)c1ccncc1`, the growth is 29.5%.
The same measure for `OC(CCN1CCCC1)(c1ccccc1)C1CCCCC1` (centres undefined): 119%; for `CCN(CC)CCCNCCCNc1cc(OC)cc2cccnc12`: -3.42% (active).
Turning to `CC(C)CC(NC(=O)OCC1c2ccccc2-c2ccccc21)C(=O)O` (centres undefined), the growth is 105%.
With `O=C(Nc1cccc(Cl)c1)Oc1c(Br)c(Br)c(Br)c(Br)c1Br`, the growth is 88.4%.
In the case of `CN(C)c1nc(-c2ccco2)n2nc(-c3ccco3)cc2n1`, the growth was 97.3%.
Consider `COc1ccc(/C=N/NC(=O)c2ccc(-n3cc(-c4ccccc4)nn3)cc2)cc1OC`, for which the growth was 94.2%.
On to `Cc1c2ccncc2c(C)c2c1c1ccccc1n2CCCCCC(=O)O`, for which the growth was 104%.
As to `Fc1ccc2nc(-c3nc(-c4ccccc4)n4ccccc34)[nH]c2c1`, the growth is 67.6%.
On to `c1ccc(Nc2ncc3c(n2)-c2cccn2CC3)cc1`, for which the growth is 107%.
For `CN1CCN(Cc2ccc(NC(=O)c3cncc(C#Cc4cnc5ccc(Cl)nn45)c3)cc2C(F)(F)F)CC1`, the growth is -17.6% (active).
For `CCN1C(=O)N(CC)C2C1NN=c1s/c(=C\c3cccc(F)c3)c(=O)n12` (centres undefined), the growth was -16.9% (active).
As to `N/C(=N\C(N)=N\c1nc2ccccc2s1)c1ccnc(Br)c1`, the growth was 2.51% (active).
Turning to `O=C(Nc1nc2ccc(OC(F)(F)F)cc2s1)c1ccc(F)cc1`, the growth is 14.3%.
Take `CNCCNc1nc2ccccc2c2c(=O)c3cccc(OC)c3sc12`: the growth was 26.5%.
Turning to `Fc1ccc(Nc2nnc(-c3ccc(Cl)cc3)o2)cc1`, the growth is 91.4%.
With `Oc1cccc(CCc2ccc(Oc3cc(CCc4cccc(O)c4)cc(O)c3O)cc2)c1`, the growth is 15.3%.
On to `O=C(CC(C(=O)c1ccccc1)N1CCOCC1)c1ccccc1` (centres undefined), for which the growth was 55.4%.
For the compound `Cc1c(Cl)cccc1NC(=S)NC(=O)c1ccccc1`, the growth is 92.9%.
For the compound `CCOc1cccnc1/C=N/NC(N)=S`, the growth is -17% (active).
For `C=C(C)[C@@H]1CC[C@]2(CN)CC[C@]3(C)[C@H](CC[C@@H]4[C@@]5(C)CCCNC(C)(C)[C@@H]5CC[C@]43C)[C@@H]12`, the growth was -52.8% (active).
Take `Brc1cnc2[nH]cc(-c3nnc(-c4ccccc4)o3)c2c1`: the growth was 94.5%.
In the case of `CCOC(=O)c1cn2ncnc(Oc3ccc(NC(=O)NCCN(CC)CC)c(Cl)c3)c2c1C`, the growth was 100%.
Consider `Cc1cnc(/C=N\NC(N)=S)c2cccc(N)c12`, for which the growth was -29.7% (active).
The same measure for `NCCn1cc(-c2nc(-c3c[nH]c4ncccc34)cs2)c2ccccc21`: 78.2%; for `COc1ccc(/C(C)=C(\c2ccc(OCCN3CCOCC3)cc2)c2ccc(OC(=O)C3CCCCC3)cc2)cc1`: 126%; for `COc1ccc(-c2nn(-c3ccccc3)cc2/C=C/C(=O)NNC(=O)Nc2ccc(C)cc2)cc1`: 90.5%.
The value for `COc1cc(C2CC(c3ccccc3)=NN2C(C)=O)cc(OC)c1OC` (centres undefined) was 14.2%.

For the origin of these results see PubChem BioAssay (NCI).
